In the supplement of paper PMC11001985:
A number with no mark means an inactive call.

compound: C#CCNC(=O)CCSSCCC(=O)NCCc1ccc(C=O)c(C=O)c1; test: lysine labeling ratio R10:1 (500 µM / 50 µM probe), SILAC-ABPP in living cells; higher = lower intrinsic lysine reactivity toward the probe, active = 2 or less; details: HeLa; probe concentrations 500 vs 50 µM
Method in brief: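 Living SILAC light and heavy HeLa cells in PBS at room temperature were treated with an alkyne-tagged, disulfide-linked lysine probe at 50 µM or 500 µM, with forward and reverse label swaps. The mixed lysates were clicked to biotin-azide, digested with trypsin, captured on neutravidin, released with DTT, alkylated and run by LC-MS/MS on a TIMS-TOF Pro. R for each lysine is the filtered median high-probe/low-probe MS1 peptide ratio, taken again as the median over forward and reverse replicates. Any value above 20 is set to 20.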

Sequence of UniProt Q15149 (Q15149 whole entry): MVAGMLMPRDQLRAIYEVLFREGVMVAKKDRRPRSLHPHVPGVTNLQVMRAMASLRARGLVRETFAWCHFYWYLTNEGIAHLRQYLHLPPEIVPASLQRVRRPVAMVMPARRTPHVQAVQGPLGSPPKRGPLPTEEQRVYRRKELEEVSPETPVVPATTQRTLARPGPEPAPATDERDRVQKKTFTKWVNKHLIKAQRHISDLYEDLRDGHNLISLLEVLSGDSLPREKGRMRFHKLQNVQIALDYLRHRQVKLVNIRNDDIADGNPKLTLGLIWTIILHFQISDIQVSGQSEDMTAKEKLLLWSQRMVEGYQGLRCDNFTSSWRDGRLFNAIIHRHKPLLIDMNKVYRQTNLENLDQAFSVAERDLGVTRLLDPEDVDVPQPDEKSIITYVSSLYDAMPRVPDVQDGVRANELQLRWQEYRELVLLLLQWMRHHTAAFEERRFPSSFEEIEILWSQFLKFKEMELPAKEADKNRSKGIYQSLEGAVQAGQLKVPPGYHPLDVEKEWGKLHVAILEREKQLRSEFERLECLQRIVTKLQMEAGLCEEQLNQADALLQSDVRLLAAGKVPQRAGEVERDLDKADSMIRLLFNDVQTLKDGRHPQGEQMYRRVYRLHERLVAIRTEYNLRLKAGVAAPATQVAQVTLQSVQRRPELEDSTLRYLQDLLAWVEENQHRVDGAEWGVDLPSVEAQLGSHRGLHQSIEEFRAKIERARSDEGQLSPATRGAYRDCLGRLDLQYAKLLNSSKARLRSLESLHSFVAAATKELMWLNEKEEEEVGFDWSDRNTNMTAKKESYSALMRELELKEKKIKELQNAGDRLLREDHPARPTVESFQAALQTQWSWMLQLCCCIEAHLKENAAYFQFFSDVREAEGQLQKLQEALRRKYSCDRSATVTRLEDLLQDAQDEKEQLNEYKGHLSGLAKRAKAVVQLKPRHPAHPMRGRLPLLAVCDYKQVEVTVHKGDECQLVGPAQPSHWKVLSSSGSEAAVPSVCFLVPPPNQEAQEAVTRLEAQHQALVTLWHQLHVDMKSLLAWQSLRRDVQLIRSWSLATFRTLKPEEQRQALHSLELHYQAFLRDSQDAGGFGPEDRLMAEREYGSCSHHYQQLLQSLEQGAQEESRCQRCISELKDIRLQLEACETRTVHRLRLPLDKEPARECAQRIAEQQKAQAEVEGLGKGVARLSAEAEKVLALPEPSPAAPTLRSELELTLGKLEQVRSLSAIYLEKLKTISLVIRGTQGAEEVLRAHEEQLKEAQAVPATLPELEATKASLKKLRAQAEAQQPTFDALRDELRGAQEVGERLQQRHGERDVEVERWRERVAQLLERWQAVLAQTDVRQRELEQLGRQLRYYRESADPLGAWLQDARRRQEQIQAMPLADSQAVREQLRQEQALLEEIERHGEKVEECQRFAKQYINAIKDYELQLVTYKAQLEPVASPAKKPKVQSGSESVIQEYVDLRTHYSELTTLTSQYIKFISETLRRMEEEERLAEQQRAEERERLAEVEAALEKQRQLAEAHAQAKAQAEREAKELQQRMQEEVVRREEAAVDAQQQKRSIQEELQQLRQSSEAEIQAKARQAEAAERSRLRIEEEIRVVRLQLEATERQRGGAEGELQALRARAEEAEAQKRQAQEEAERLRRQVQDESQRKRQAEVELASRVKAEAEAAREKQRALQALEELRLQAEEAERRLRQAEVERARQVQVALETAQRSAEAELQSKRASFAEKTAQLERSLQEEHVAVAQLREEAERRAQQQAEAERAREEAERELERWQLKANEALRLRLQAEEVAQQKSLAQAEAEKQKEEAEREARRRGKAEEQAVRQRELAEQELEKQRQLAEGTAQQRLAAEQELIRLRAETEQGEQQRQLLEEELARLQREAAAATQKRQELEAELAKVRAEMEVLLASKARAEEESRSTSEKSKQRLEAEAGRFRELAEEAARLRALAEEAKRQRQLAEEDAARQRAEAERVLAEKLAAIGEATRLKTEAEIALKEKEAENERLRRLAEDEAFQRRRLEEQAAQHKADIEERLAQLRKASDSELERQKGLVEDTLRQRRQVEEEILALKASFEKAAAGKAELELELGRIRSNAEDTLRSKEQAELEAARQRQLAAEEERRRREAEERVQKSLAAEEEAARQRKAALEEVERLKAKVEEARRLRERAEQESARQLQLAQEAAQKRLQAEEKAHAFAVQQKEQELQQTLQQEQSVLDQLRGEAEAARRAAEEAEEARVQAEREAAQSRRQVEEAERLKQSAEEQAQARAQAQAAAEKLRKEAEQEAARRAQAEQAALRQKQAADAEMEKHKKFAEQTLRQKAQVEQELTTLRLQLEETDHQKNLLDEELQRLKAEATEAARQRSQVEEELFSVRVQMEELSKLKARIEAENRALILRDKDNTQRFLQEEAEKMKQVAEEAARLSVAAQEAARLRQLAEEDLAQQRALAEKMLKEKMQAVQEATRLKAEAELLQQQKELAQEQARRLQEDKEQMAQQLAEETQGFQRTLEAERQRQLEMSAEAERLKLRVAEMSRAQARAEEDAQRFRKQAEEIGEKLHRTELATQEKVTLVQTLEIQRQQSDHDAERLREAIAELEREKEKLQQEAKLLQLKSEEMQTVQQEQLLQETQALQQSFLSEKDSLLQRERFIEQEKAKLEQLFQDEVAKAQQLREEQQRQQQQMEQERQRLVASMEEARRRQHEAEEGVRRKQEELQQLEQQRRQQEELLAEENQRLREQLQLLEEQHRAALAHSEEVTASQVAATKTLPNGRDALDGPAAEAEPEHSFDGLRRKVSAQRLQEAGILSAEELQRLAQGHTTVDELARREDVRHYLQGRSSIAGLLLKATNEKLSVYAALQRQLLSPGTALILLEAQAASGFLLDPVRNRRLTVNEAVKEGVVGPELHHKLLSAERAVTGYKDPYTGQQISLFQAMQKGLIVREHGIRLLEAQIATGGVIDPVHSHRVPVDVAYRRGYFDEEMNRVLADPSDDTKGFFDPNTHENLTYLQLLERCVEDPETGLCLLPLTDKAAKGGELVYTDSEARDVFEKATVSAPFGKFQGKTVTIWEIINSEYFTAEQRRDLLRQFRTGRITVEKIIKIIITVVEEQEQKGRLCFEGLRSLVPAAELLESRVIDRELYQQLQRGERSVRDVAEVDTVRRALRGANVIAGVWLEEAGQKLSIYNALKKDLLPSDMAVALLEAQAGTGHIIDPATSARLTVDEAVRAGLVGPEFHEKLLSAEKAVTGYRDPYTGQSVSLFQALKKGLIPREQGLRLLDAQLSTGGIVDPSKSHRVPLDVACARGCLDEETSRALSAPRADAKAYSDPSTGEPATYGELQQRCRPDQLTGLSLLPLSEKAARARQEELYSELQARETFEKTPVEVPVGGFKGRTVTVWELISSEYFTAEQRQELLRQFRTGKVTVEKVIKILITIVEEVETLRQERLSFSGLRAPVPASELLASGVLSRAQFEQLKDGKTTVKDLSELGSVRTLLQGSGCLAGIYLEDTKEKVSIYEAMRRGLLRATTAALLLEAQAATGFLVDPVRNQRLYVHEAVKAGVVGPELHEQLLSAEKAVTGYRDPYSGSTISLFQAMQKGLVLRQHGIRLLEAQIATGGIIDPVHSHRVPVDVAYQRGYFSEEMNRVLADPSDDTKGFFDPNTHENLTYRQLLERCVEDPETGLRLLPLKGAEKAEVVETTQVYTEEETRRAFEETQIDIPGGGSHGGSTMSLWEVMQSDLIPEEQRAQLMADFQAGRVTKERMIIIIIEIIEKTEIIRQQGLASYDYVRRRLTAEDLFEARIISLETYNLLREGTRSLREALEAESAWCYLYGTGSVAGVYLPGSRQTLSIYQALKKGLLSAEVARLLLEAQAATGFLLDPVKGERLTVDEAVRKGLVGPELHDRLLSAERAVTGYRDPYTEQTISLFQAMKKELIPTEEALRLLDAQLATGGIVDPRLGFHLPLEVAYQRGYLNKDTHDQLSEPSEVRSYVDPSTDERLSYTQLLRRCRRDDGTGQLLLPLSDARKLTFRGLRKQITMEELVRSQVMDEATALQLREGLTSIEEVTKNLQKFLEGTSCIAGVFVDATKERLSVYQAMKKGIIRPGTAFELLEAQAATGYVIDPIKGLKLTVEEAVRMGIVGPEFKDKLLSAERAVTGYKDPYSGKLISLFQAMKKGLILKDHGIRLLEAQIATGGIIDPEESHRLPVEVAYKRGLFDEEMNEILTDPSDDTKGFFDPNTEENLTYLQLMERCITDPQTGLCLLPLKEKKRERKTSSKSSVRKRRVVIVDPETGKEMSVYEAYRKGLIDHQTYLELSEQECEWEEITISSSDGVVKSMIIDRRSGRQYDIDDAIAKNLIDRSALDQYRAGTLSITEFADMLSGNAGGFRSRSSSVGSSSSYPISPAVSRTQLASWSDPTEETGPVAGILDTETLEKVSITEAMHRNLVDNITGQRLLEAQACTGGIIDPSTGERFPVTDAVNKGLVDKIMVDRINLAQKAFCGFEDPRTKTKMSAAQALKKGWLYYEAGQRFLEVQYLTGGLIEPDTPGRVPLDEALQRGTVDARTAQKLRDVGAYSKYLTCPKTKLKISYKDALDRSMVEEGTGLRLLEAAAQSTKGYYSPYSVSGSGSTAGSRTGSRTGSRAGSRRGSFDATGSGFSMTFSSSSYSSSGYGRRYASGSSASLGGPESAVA
Sequence of UniProt P52565 (P52565 whole entry): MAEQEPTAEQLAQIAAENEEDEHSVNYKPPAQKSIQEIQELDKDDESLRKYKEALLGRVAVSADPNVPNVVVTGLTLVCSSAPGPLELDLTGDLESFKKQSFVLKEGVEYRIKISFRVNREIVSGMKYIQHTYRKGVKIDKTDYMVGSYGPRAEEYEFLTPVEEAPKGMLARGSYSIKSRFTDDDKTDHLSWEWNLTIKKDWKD
Sequence of UniProt P26447 (P26447 whole entry, looked up): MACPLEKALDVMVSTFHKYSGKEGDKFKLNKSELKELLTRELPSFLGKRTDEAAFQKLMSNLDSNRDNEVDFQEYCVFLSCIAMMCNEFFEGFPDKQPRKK
Sequence of UniProt Q9Y3C8 (Q9Y3C8 whole entry): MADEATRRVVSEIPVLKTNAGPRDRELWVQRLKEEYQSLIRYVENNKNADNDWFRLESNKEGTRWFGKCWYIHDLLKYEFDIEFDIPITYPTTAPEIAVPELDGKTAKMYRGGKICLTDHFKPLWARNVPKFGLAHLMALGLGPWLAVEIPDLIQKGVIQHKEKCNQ

Target | lysine labeling ratio R10:1
ANXA7 (lysine site: K268) (UniProt P20073) | 2.89
TF (lysine site: K135) (UniProt P02787) | 1.26 (active)
HNRNPA1 (lysine site: K8) (UniProt P09651) | 4.27
IGF1R (lysine site: K502) (UniProt P08069) | 2.64
GPC1 (lysine site: K347) (UniProt P35052) | 4.46
SDC4 (lysine site: K104) (UniProt P31431) | 3.81
CRIM1 (lysine site: K176) (UniProt Q9NZV1) | 2.01
SPTAN1 (lysine site: K1543) (UniProt Q13813) | 1.58 (active)
PSMB1 (lysine site: K204) (UniProt P20618) | 2.46
UniProt P55145 (lysine site: K45) | 4
VDAC1 (lysine site: K274) (UniProt P21796) | 0.919 (active)
UniProt P62249 (lysine site: K130) | 4.97
UniProt Q15365 (lysine site: K314) | 1.71 (active)
SERPINH1 (lysine site: K217) (UniProt P50454) | 1.17 (active)
TUBA1A (lysine site: K336) (UniProt Q71U36) | 2 (active)
CKAP4 (lysine site: K405) (UniProt Q07065) | 1.2 (active)
ARHGDIA (lysine site: K52) (UniProt P52565) | 1.66 (active)
MYH9 (lysine site: K1845) (UniProt P35579) | 1.57 (active)
UniProt Q99500 (lysine site: K27) | 1.9 (active)
UniProt Q16352 (lysine site: K290) | 1.71 (active)

Target | lysine labeling ratio R10:1
DDX3X (lysine site: K264) (UniProt O00571) | 1.78 (active)
VTN (lysine site: K194) (UniProt P04004) | 16.5
FLNA (lysine site: K92) (UniProt P21333) | 5.97
ITGA4 (lysine site: K526) (UniProt P13612) | 1.76 (active)
UniProt Q15149 (lysine site: K1975) | 5.68
HNRNPM (lysine site: K651) (UniProt P52272) | 2.28
KIRREL (lysine site: K410) (UniProt Q96J84) | 2.51
CAPZA1 (lysine site: K19) (UniProt P52907) | 2.43
UniProt Q15223 (lysine site: K190) | 1.25 (active)
UniProt P22413 (lysine site: K465) | 1.52 (active)
UniProt P08727 (lysine site: K216) | 7.74
UniProt Q15149 (lysine site: K877) | 2.95
FLNB (lysine site: K2470) (UniProt O75369) | 1.78 (active)
PTPRS (lysine site: K144) (UniProt Q13332) | 1.57 (active)
NOTCH2 (lysine site: K1058) (UniProt Q04721) | 1.5 (active)
UFC1 (lysine site: K33) (UniProt Q9Y3C8) | 3.81
S100A4 (lysine site: K35) (UniProt P26447) | 6.43
ROR2 (lysine site: K97) (UniProt Q01974) | 6.68
PSMA2 (lysine site: K53) (UniProt P25787) | 2.94
SLC25A5 (lysine site: K245) (UniProt P05141) | 2.26
